# Measurements taken from paper PMC11006913.
# Changes are numbered by the printed parent chain.
# Key:
# Test in all cases: PBM; 200 nM protein, PBS
# Conditions in all cases: dsDNA, one strand shown
# SIX6 [1] = target: T1, SIX6 (Homo sapiens, UniProt O95475 114-200, L167I)
# T1 sequence: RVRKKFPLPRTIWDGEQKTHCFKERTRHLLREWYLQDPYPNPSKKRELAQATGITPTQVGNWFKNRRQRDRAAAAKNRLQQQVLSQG
# SIX6 [2] = target: T2, SIX6 (Homo sapiens, UniProt O95475 114-200, L143V)
# T2 sequence: T1 sequence with L30V, I54L
# SIX6 [3] = target: T3, SIX6 (Homo sapiens, UniProt O95475 114-200, H141N)
# T3 sequence: T1 sequence with H28N, I54L
# SIX6 [4] = target: T4, SIX6 (Homo sapiens, UniProt O95475 114-200, T165P)
# T4 sequence: T1 sequence with T52P, I54L
# SIX6 [5] = target: T5, SIX6 (Homo sapiens, UniProt O95475 114-200, L167M)
# T5 sequence: T1 sequence with I54M
# SIX6 [6] = target: T6, SIX6 (Homo sapiens, UniProt O95475 114-200, L143M)
# T6 sequence: T1 sequence with L30M, I54L
# SIX6 [7] = target: T7, SIX6 (Homo sapiens, UniProt O95475 114-200, L143I)
# T7 sequence: T1 sequence with L30I, I54L
# SIX6 [8] = target: T8, SIX6 (Homo sapiens, UniProt O95475 114-200, T165G)
# T8 sequence: T1 sequence with T52G, I54L
# HOXA2 [9] = target: HOXA2 (Homo sapiens, UniProt O43364 129-215, R185T)
# SIX6 [10] = target: T9, SIX6 (Homo sapiens, UniProt O95475 114-200, T139Q)
# T9 sequence: T1 sequence with T26Q, I54L
# SIX6 [11] = target: T10, SIX6 (Homo sapiens, UniProt O95475 114-200, T165A)
# T10 sequence: T1 sequence with T52A, I54L
# HOXA2 [12] = target: HOXA2 (Homo sapiens, UniProt O43364 129-215, R185K)
# SIX6 [13] = target: T11, SIX6 (Homo sapiens, UniProt O95475 114-200, L167V)
# T11 sequence: T1 sequence with I54V
# SIX6 [14] = target: T12, SIX6 (Homo sapiens, UniProt O95475 114-200)
# T12 sequence: T1 sequence with I54L
# SIX6 [15] = target: T13, SIX6 (Homo sapiens, UniProt O95475 114-200, T165I)
# T13 sequence: T1 sequence with T52I, I54L
# HOXA2 [16] = target: HOXA2 (Homo sapiens, UniProt O43364 129-215, Y150S)
# HOXA2 [17] = target: HOXA2 (Homo sapiens, UniProt O43364 129-215)
# HOXA2 (Homo sapiens, UniProt O43364 129-215), sequence (O43364 129-215): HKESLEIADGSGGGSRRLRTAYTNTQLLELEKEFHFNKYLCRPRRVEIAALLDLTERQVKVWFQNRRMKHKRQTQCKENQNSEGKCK
# HOXA2 (Homo sapiens, UniProt O43364 129-215, R185K), sequence (O43364 129-215 R185K): as the sequence (O43364 129-215) above, with R57K counted along it
# HOXA2 (Homo sapiens, UniProt O43364 129-215, Y150S), sequence (O43364 129-215 Y150S): as the sequence (O43364 129-215) above, with Y22S counted along it
# HOXA2 (Homo sapiens, UniProt O43364 129-215, R185T), sequence (O43364 129-215 R185T): as the sequence (O43364 129-215) above, with R57T counted along it
Sequence,binding signal (SIX6 [1]),binding signal (SIX6 [2]),binding signal (SIX6 [3]),binding signal (SIX6 [4]),binding signal (SIX6 [5]),binding signal (SIX6 [6]),binding signal (SIX6 [7]),binding signal (SIX6 [8]),binding signal (HOXA2 [9]),binding signal (SIX6 [10]),binding signal (SIX6 [11]),binding signal (HOXA2 [12]),binding signal (SIX6 [13]),binding signal (SIX6 [14]),binding signal (SIX6 [15]),binding signal (HOXA2 [16]),binding signal (HOXA2 [17])
CCCTAGGG,"8.88 upbm affinity estimate (log intensity, higher = more binding, comparable within an allelic series)","8.72 upbm affinity estimate (log intensity, higher = more binding, comparable within an allelic series)","8.93 upbm affinity estimate (log intensity, higher = more binding, comparable within an allelic series)","8.83 upbm affinity estimate (log intensity, higher = more binding, comparable within an allelic series)","8.9 upbm affinity estimate (log intensity, higher = more binding, comparable within an allelic series)","8.91 upbm affinity estimate (log intensity, higher = more binding, comparable within an allelic series)","8.92 upbm affinity estimate (log intensity, higher = more binding, comparable within an allelic series)","8.95 upbm affinity estimate (log intensity, higher = more binding, comparable within an allelic series)","7.32 upbm affinity estimate (log intensity, higher = more binding, comparable within an allelic series)","9.15 upbm affinity estimate (log intensity, higher = more binding, comparable within an allelic series)","8.86 upbm affinity estimate (log intensity, higher = more binding, comparable within an allelic series)","10.4 upbm affinity estimate (log intensity, higher = more binding, comparable within an allelic series)","9.08 upbm affinity estimate (log intensity, higher = more binding, comparable within an allelic series)","8.85 upbm affinity estimate (log intensity, higher = more binding, comparable within an allelic series)","8.92 upbm affinity estimate (log intensity, higher = more binding, comparable within an allelic series)","10.3 upbm affinity estimate (log intensity, higher = more binding, comparable within an allelic series)","7.33 upbm affinity estimate (log intensity, higher = more binding, comparable within an allelic series)"
CGCTCCGC,"8.79 upbm affinity estimate (log intensity, higher = more binding, comparable within an allelic series)","8.89 upbm affinity estimate (log intensity, higher = more binding, comparable within an allelic series)","8.83 upbm affinity estimate (log intensity, higher = more binding, comparable within an allelic series)","8.94 upbm affinity estimate (log intensity, higher = more binding, comparable within an allelic series)","8.9 upbm affinity estimate (log intensity, higher = more binding, comparable within an allelic series)","8.87 upbm affinity estimate (log intensity, higher = more binding, comparable within an allelic series)","8.84 upbm affinity estimate (log intensity, higher = more binding, comparable within an allelic series)","8.81 upbm affinity estimate (log intensity, higher = more binding, comparable within an allelic series)",,"8.84 upbm affinity estimate (log intensity, higher = more binding, comparable within an allelic series)","8.85 upbm affinity estimate (log intensity, higher = more binding, comparable within an allelic series)",,"8.79 upbm affinity estimate (log intensity, higher = more binding, comparable within an allelic series)","8.81 upbm affinity estimate (log intensity, higher = more binding, comparable within an allelic series)","8.82 upbm affinity estimate (log intensity, higher = more binding, comparable within an allelic series)",,
GGGGGGAC,"8.99 upbm affinity estimate (log intensity, higher = more binding, comparable within an allelic series)","8.81 upbm affinity estimate (log intensity, higher = more binding, comparable within an allelic series)","8.96 upbm affinity estimate (log intensity, higher = more binding, comparable within an allelic series)","8.71 upbm affinity estimate (log intensity, higher = more binding, comparable within an allelic series)","8.97 upbm affinity estimate (log intensity, higher = more binding, comparable within an allelic series)","8.91 upbm affinity estimate (log intensity, higher = more binding, comparable within an allelic series)","8.72 upbm affinity estimate (log intensity, higher = more binding, comparable within an allelic series)","8.92 upbm affinity estimate (log intensity, higher = more binding, comparable within an allelic series)",,"8.93 upbm affinity estimate (log intensity, higher = more binding, comparable within an allelic series)","9 upbm affinity estimate (log intensity, higher = more binding, comparable within an allelic series)",,"8.74 upbm affinity estimate (log intensity, higher = more binding, comparable within an allelic series)","8.93 upbm affinity estimate (log intensity, higher = more binding, comparable within an allelic series)","8.96 upbm affinity estimate (log intensity, higher = more binding, comparable within an allelic series)",,
AGCGCCCG,"9.03 upbm affinity estimate (log intensity, higher = more binding, comparable within an allelic series)","8.99 upbm affinity estimate (log intensity, higher = more binding, comparable within an allelic series)","9.03 upbm affinity estimate (log intensity, higher = more binding, comparable within an allelic series)","9.05 upbm affinity estimate (log intensity, higher = more binding, comparable within an allelic series)","9.04 upbm affinity estimate (log intensity, higher = more binding, comparable within an allelic series)","9.02 upbm affinity estimate (log intensity, higher = more binding, comparable within an allelic series)","8.98 upbm affinity estimate (log intensity, higher = more binding, comparable within an allelic series)","8.98 upbm affinity estimate (log intensity, higher = more binding, comparable within an allelic series)",,"8.94 upbm affinity estimate (log intensity, higher = more binding, comparable within an allelic series)","8.98 upbm affinity estimate (log intensity, higher = more binding, comparable within an allelic series)",,"8.97 upbm affinity estimate (log intensity, higher = more binding, comparable within an allelic series)","8.99 upbm affinity estimate (log intensity, higher = more binding, comparable within an allelic series)","9 upbm affinity estimate (log intensity, higher = more binding, comparable within an allelic series)",,
CCCGGGAC,"8.81 upbm affinity estimate (log intensity, higher = more binding, comparable within an allelic series)","9.03 upbm affinity estimate (log intensity, higher = more binding, comparable within an allelic series)","8.97 upbm affinity estimate (log intensity, higher = more binding, comparable within an allelic series)","8.99 upbm affinity estimate (log intensity, higher = more binding, comparable within an allelic series)","9.01 upbm affinity estimate (log intensity, higher = more binding, comparable within an allelic series)","9.18 upbm affinity estimate (log intensity, higher = more binding, comparable within an allelic series)","9.04 upbm affinity estimate (log intensity, higher = more binding, comparable within an allelic series)","9.17 upbm affinity estimate (log intensity, higher = more binding, comparable within an allelic series)",,"9.14 upbm affinity estimate (log intensity, higher = more binding, comparable within an allelic series)","9.12 upbm affinity estimate (log intensity, higher = more binding, comparable within an allelic series)",,"8.96 upbm affinity estimate (log intensity, higher = more binding, comparable within an allelic series)","9.07 upbm affinity estimate (log intensity, higher = more binding, comparable within an allelic series)","9.02 upbm affinity estimate (log intensity, higher = more binding, comparable within an allelic series)",,
CCCTCGGC,"9.06 upbm affinity estimate (log intensity, higher = more binding, comparable within an allelic series)","8.91 upbm affinity estimate (log intensity, higher = more binding, comparable within an allelic series)","9.09 upbm affinity estimate (log intensity, higher = more binding, comparable within an allelic series)","8.86 upbm affinity estimate (log intensity, higher = more binding, comparable within an allelic series)","9.04 upbm affinity estimate (log intensity, higher = more binding, comparable within an allelic series)","9.07 upbm affinity estimate (log intensity, higher = more binding, comparable within an allelic series)","8.97 upbm affinity estimate (log intensity, higher = more binding, comparable within an allelic series)","9.07 upbm affinity estimate (log intensity, higher = more binding, comparable within an allelic series)",,"9.11 upbm affinity estimate (log intensity, higher = more binding, comparable within an allelic series)","8.99 upbm affinity estimate (log intensity, higher = more binding, comparable within an allelic series)",,"8.92 upbm affinity estimate (log intensity, higher = more binding, comparable within an allelic series)","9.04 upbm affinity estimate (log intensity, higher = more binding, comparable within an allelic series)","9.03 upbm affinity estimate (log intensity, higher = more binding, comparable within an allelic series)",,
